Measurements taken from PubChem BioAssay AID1345085 (National Center for Advancing Translational Sciences (NCATS), 2018).
Results filed as inconclusive are left out. Active and inactive are the calls of the source. The call rests on the fitted dose curve; in most records, active means well fitted cell-killing curve with a large enough effect; inconclusive means small, poorly fitted or top-dose-only effect, or effect the other way; inactive means no such curve, though single readings can be large or run the other way.

system: Jar; assay: Confirmatory qHTS for gynecologic anti-cancer compounds from libraries of approved drugs and bioactive compounds; settings: gynecologic cancer cell panel viability, ATPlite luminescence, 48 h; series mostly up to 57.6 µM; further: nearly all actives have a fitted effect of over 55% in size
In short: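 ATPlite luminescence read-out of cell viability; IC50 from 11-point 1:3 titrations, 57.5 uM to 0.977 nM, 48 h compound exposure at 37 C, 5% CO2. Cells seeded at 1,000/well 16 h before dosing.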
Potency means the concentration at half of the fitted maximal effect.

Row | Structure (SMILES) | Potency
1 | CC(C)n1c(/C=C/[C@@H](O)C[C@@H](O)CC(=O)O)c(-c2ccc(F)cc2)c2ccccc21 | 10.9 µM (active)
2 | N=C(N)c1ccc(OCCCCCOc2ccc(C(=N)N)cc2)cc1 | 5.44 µM (active)
3 | Oc1cn2c(n1)Nc1ccc(Cl)c(Cl)c1C2 | inactive
4 | CCN(CC)CCOc1ccc(/C(=C(\Cl)c2ccccc2)c2ccccc2)cc1 | 89.1 µM (active)
